# Screens deposited in PubChem BioAssay by several laboratories.
# Sampled rows, rich in hits. Any-hit rate of the full collection: about 32%.
# PostGolgi ctrl: growth inhibition of yeast control strain, primary screen, counter-screen for post-Golgi transport modulator project | efflux-deficient yeast background strain, growth absorbance A615, 16 h | 98,000 compounds, 5% hits | inhibition, % at 10 µM
# PostGolgi yeast: phenotypic screen on post-Golgi transport, primary screen; post-Golgi transport phenotypic cell assay; 98,000 compounds, 0.9% hits; inhibition, % at 10 µM;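 further: yeast cells grown in 1536-well plates; yeast grown about 18 h at 30C before absorbance read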
# CYP2C19 act: human CYP2C19 activators, primary screen, biochemical, luminescence; Cytochrome P450 2C19 (Homo sapiens), P33261; activation factor at 5 µM; 96,000 tested, under 10 active; recombinant CYP2C19, luciferin-H EGE luminescence; active compounds read high; 0 = fully inhibited enzyme, 1 = untreated enzyme;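 active means activation factor of at least 2 at 5 µM in the primary screen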;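 further: 0 = wells with 2.5 mM tranylcypromine and 1 = vehicle-only wells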
# Target sequence (P33261 whole entry, looked up): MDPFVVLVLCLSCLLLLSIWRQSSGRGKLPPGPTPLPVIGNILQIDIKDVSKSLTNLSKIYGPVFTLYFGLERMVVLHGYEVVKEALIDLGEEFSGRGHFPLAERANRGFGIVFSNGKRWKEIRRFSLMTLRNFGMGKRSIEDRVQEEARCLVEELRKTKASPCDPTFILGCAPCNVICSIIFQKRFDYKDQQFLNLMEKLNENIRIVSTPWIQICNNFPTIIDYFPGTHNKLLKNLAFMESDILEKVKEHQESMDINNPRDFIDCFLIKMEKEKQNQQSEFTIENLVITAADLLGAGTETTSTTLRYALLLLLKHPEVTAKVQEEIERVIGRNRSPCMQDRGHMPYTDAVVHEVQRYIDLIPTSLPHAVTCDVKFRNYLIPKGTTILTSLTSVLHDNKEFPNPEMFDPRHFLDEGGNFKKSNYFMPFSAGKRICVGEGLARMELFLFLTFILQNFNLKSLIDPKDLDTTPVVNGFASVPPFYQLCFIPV
# CYP2C9 inhib: blockers of cytochrome P450 2C9 activity – biochemical, luminescence, ADME assay, primary screen; P11712; CYP2C9 Supersomes, luciferin-H conversion; inhibition, % at 5 µM; 96,000 compounds, 20% hits; AID 777, 2007;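 active means blocking of liver enzyme CYP2C9 beyond about 50% at 5 µM, limit read from the data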
# CYP2C19 inh: blockers of cytochrome P450 2C19 activity – biochemical, luminescence, ADME assay, primary screen; P33261; CYP2C19 Supersomes, luciferin-H EGE luminescence, 30 min; inhibition, % at 5 µM; 96,000 compounds, 21% hits;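 active means CYP2C19 inhibition above a set limit at 5 µM in the primary screen, cut at about 50% in these data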;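 further: plate controls were negative control wells for no effect and 2.5 mM tranylcypromine positive control for full effect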
# CYP2C9 act: human CYP2C9 activators, primary screen, biochemical, luminescence; activation factor at 5 µM; 96,000 compounds, 1.4% hits; Cytochrome P450 2C9 (Homo sapiens), P11712; recombinant CYP2C9, luciferin-H conversion; active compounds read high; factor 1 = untreated enzyme, 0 = blocked; AID 1024, 2008;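 active means activation factor of 2 or more for CYP2C9 at a 5 µM dose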;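 further: 0 = sulfaphenazole-blocked wells and 1 = vehicle-only wells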
# An asterisk follows results filed as active; nt = no result given. Unless noted, no stated cut-off is given here; in the data, active means inhibition above about 30%; inactive means the rest.
SMILES,PostGolgi ctrl,PostGolgi yeast,CYP2C19 act,CYP2C9 inhib,CYP2C19 inh,CYP2C9 act
O=C(Oc1ccc(N(Cc2cccs2)C2=NS(=O)(=O)c3ccccc32)cc1)c1ccccc1F,-5.0,-5.9,0.3,97.3*,69.0*,0
O=S(=O)(NCc1ccco1)c1cccc(S(=O)(=O)N2CCOCC2)c1,12.8,-3.8,0.5,-5.3,50.0*,1.1
CC(C)c1ccccc1N=C1SCCN1C1CCS(=O)(=O)C1 (centres undefined),7.3,-2.5,0.4,30.9,58.3*,0.7
COC1(OC)N=C(N)C2(C#N)C(c3cccc(Oc4ccccc4)c3)C12C#N (centres undefined),8.2,-1.5,0.4,55.6*,59.3*,0.4
Cc1cc(C)cc(N2C(=O)CC(Sc3nnnn3-c3ccccc3)C2=O)c1 (centres undefined),1.5,4.8,0.5,-48.9,54.1*,1.5
O=C(Cc1sc(-c2ccccc2Cl)nc1-c1ccccc1)Nc1ccccc1,5.5,6.5,0.8,36.8,24.8,0.6
O=C(CCn1c(=O)oc2ccccc21)Nc1nccs1,3.8,0.2,0.7,29.6,25.2,0.7
S=C(c1ccc(-c2cccc(Cl)c2)o1)N1CCOCC1,11.8,13.4,0.5,15.9,50.3*,0.8
Cc1ccc(NC(=O)C2CCCN(c3ncccn3)C2)cc1F (centres undefined),6.6,-7.2,0.6,32.8,42.3,0.7
Cc1cc2oc(=O)cc(CN3CCc4ccccc43)c2cc1Cl,35.9*,-0.7,0.2,61.3*,79.0*,0.4
C=CCn1c(COc2ccccc2)nnc1SCC(=O)C(C)(C)C,0.0,-2.0,0.4,44.2,64.9*,0.6
CCN1C(=O)C(C(=O)Nc2ccc(OC)cc2)C2CC1(C)Oc1ccccc12 (centres undefined),15.9,-3.8,0.8,53.5*,16.1,0.5
Cc1cccc(NC(=O)CCCN2C(=O)c3ccccc3C2=O)n1,13.4,26.6,0.8,26.5,16.4,0.7
O=C1OC(Oc2ccccc2)(c2ccccc2)c2ccccc21 (centres undefined),32.4*,2.1,0.6,54.4*,44.3,0.5
Cc1cccc(N2C(=O)CC(Sc3nc(C)c4c(n3)CCCC4)C2=O)c1 (centres undefined),27.9,3.4,0.9,-23.3,11.8,1.2
O=C1C/C(=C/NCc2ccccc2)C(=O)N1,-2.9,4.5,1,-2.9,0.1,1
Cc1cc(C)c2nc(N)sc2c1,11.9,17.7,0.3,32.2,67.6*,0.7
O=C(CSc1nnnn1-c1ccc(F)cc1)Nc1ccc(N2CCOCC2)c(Cl)c1,8.3,1.8,1,-8.9,-4.3,1.1
Cc1sc(NC(=O)c2ccccc2)c(C(=O)N2CCN(C)CC2)c1C,3.7,3.3,1,-3.4,-1.4,1
Cc1ccc(NCCC(=O)c2ccc(Cl)cc2)cc1,-1.1,-1.2,0.2,27.8,83.1*,0.7
CCOC(=O)Cn1c(=O)oc2cc(S(=O)(=O)NCCCc3ccccc3)ccc21,-3.6,-12.3,0.7,67.5*,33.6,0.3
CCCCn1c(CNC(=O)CCC)nc2ccccc21,13.9,-13.6,0.8,3.7,22.2,1
O=S(=O)(c1ccc2c(c1)OCCO2)N1CCC(n2cnc3cc(F)ccc32)CC1,17.2,-8.0,0.2,43.2,78.4*,0.6
CCOC(=O)C(NCc1ccccc1OC)(NC(=O)CC)C(F)(F)F (centres undefined),3.6,0.3,0.7,3.9,30.7,1
CCOc1ccc(OCC)c(NC(=O)CCn2c(=O)oc3ccccc32)c1,21.0,6.8,0.6,49.3,35.9,0.5
SMILES,PostGolgi ctrl,PostGolgi yeast,CYP2C19 act,CYP2C9 inhib,CYP2C19 inh,CYP2C9 act
CC1(C)CC(=O)C2=C(C1)NC(=O)CC2C(=O)NCc1ccc(F)cc1 (centres undefined),0.5,1.4,0.9,-9.4,5.2,1.1
Nc1nonc1-c1noc(CCCN2C(=O)c3ccccc3C2=O)n1,12.9,-3.7,0.4,12.1,56.9*,0.9
CC(C)CCOC(=O)C1C(c2ccccc2)C(C(=O)O)C1c1ccccc1 (centres undefined),-1.1,9.7,0.4,22.8,59.3*,0.8
Fc1cc2nc(-c3ccncc3)[nH]c2cc1F,3.9,-11.5,0.4,47.4,64.2*,0.5
N#Cc1ccccc1CSc1ccccn1,13.6,7.4,0.4,4.6,56.3*,1
O=S(=O)(N/N=C\c1ccc2c(c1)OCO2)c1ccc(Cl)cc1,19.2,-8.5,0.6,86.0*,36.3,0.1
C=CCn1c(SCC(=O)c2ccccc2)nnc1-c1ccc2c(c1)OCO2,8.9,-0.7,0.2,41.4,77.3*,0.6
CCCc1c(O)nc(SCCN(CC)CC)n(C(=O)c2ccccc2)c1=O,7.8,2.2,0.9,19.4,7.8,0.8
Cc1ccc(Oc2nccc(-c3ccc(Cl)cc3)n2)cc1,5.4,6.6,0.5,23.5,53.0*,0.8
O=C1CC(C(=O)Nc2nccs2)C(c2ccccc2)O1 (centres undefined),nt,nt,0.1,60.2*,86.9*,0.4
CCCCc1c(O)nc(N2CCN(Cc3ccccc3)CC2)[nH]c1=O,10.8,1.4,1.1,11.9,-8.2,0.9
O=C(CN1CCOc2ccccc21)NCc1cccs1,26.4,2.2,0.4,7.0,59.5*,0.9
O=C(Nc1nc2ccccc2[nH]1)C1CCN(S(=O)(=O)c2cccs2)CC1,-8.2,20.7,1,1.0,-2.5,1
Cc1nc(CCNS(=O)(=O)c2cccs2)cs1,2.2,25.8,0.7,-11.7,34.5,1.1
Cc1ccc(OCC(=O)NCc2ccccn2)cc1,28.4,0.2,0.2,9.1,76.5*,0.9
COc1cc(NC(=O)CN2CC(c3ccccc3)CC2=O)cc(OC)c1 (centres undefined),5.5,2.1,nt,nt,nt,nt
Cc1cn(S(=O)(=O)c2ccc(Br)cc2)cn1,7.2,-7.0,0.8,11.2,24.2,0.9
COCC(C)NC(=O)c1noc2c1CCc1cc(OC)ccc1-2 (centres undefined),11.0,3.9,1,-36.1,1.6,1.4
CC(=O)Cn1cnc2sc(-c3ccccc3)cc2c1=O,-2.5,12.7,0.7,28.9,30.6,0.7
Cc1cccc(NC(=O)CCCCCN2C(=O)c3ccccc3C2=O)n1,-1.9,-6.5,0.8,78.6*,24.0,0.2
O=C(CCNc1n[nH]c(=O)[nH]c1=O)N1CCOCC1,13.1,9.9,1.1,-14.0,-12.7,1.1
COc1cc(-c2nnc(Sc3ccc(C(F)(F)F)cc3[N+](=O)[O-])o2)cc(OC)c1OC,28.1,3.3,0.6,19.6,39.3,0.8
O=C(OC1CCS(=O)(=O)c2sccc21)c1ccccc1 (centres undefined),7.3,-3.0,0.4,34.8,56.3*,0.7
